PubChem BioAssay
For some of these results: Results with a measured potency or affinity are listed apart. This is one part of the list. Activity calls are given as the source filed them.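 The calls were made as follows, unless noted: active = hit in primary screen, with calcium signal over 5 SD above buffer well mean in both duplicates; inactive = the rest.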

Key:
[1] = test system: TRPC4 beta (transient receptor potential cation channel C4), mouse; assay: TRPC4 cation channel opening, retest – cell-based, Fluo4 calcium, HEK293 TRPC4beta/mu-opioid, duplicates, 10 µM, confirmation (AID 2426;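 active = fluorescence ratio normalized to control raised more than 50% in primary screen plus both repeat runs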;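 as to activation: percent rise of integrated ratio over buffer wells lacking compound which define 0%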); settings: Fluo4 calcium fluorescence, at 10 µM; active compounds read high
[2] = test system: transient receptor potential cation channel C4 beta (TRPC4), mouse; assay: TRPC4 cation channel opening, second retest – cell-based, second round, Fluo4, HEK293 TRPC4beta/mu-opioid, 1 µM, confirmation (AID 2461;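 active = primary screen active and over 50% activation in each of two duplicate runs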;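 as to activation: 0% = wells without test compound as baseline of integrated fluorescence ratio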); settings: Fluo4 calcium fluorescence, at 1 µM; active compounds read high
[3] = test system: TRPC4 (transient receptor potential cation channel C4 beta), mouse; assay: potentiation of DAMGO EC20 TRPC4 response – cell-based, second round, Fluo-4, HEK293 TRPC4beta/mu-opioid, 1 µM, confirmation (AID 2554;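 active = primary screen hit whose fluorescence ratio, in both repeats, exceeds the weak agonist control mean by 3 SD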); settings: DAMGO EC20, Fluo-4 calcium flux, at 1 µM; active compounds read high
[4] = test system: TRPC4 beta (transient receptor potential cation channel C4), mouse; assay: potentiation of DAMGO EC20 TRPC4 response – cell-based, Fluo-4, HEK293 TRPC4beta/mu-opioid, confirmation (AID 2555;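 active = primary screen hit whose calcium fluorescence ratio, in both repeats, exceeds the weak agonist control mean by 3 SD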); settings: DAMGO EC20, Fluo-4 calcium flux, at 10 µM; active compounds read high
[5] = target: Short transient receptor potential channel 4 (Mus musculus) (UniProt Q9QUQ5); assay: blockers of DAMGO-evoked TRPC4 calcium flux – cell-based, Fluo4, HEK293 TRPC4beta/mu-opioid, confirmation (AID 2636;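 active = calcium signal cut by more than 3 SD below the full-agonist control yet still positive, in both repeats and the earlier primary screen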); settings: at 10 µM; active compounds read high
Sequence of Short transient receptor potential channel 4 (Mus musculus) (Q9QUQ5 whole entry, looked up): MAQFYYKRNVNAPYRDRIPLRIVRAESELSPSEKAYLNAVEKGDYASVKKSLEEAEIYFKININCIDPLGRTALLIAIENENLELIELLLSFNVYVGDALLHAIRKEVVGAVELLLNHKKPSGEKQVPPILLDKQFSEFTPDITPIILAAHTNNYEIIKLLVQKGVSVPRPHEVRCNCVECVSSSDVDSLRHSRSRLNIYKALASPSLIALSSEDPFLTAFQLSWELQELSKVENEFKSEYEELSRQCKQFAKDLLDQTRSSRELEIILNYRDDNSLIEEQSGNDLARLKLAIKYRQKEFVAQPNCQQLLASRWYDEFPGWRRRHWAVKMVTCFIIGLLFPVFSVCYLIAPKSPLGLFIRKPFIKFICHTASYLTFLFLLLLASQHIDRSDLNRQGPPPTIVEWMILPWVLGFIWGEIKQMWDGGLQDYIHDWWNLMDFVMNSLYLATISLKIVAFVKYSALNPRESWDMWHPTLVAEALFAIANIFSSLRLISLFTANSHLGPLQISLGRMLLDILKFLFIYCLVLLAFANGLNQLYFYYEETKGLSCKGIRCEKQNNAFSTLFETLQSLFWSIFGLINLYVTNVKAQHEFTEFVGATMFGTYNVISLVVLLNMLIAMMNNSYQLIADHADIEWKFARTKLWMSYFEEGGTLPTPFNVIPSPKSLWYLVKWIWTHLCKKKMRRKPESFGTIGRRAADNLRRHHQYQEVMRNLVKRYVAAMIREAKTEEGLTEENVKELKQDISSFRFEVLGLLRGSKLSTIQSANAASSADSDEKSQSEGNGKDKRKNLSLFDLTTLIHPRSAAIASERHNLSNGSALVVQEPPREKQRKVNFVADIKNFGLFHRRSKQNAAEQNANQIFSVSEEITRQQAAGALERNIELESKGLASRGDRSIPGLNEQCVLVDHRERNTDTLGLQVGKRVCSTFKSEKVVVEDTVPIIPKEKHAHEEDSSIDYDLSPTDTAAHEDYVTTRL

[6] = target: Short transient receptor potential channel 4 (Mus musculus) (UniProt Q9QUQ5); assay: blockers of DAMGO-evoked TRPC4 calcium flux – cell-based, second round, Fluo4, HEK293 TRPC4beta/mu-opioid, 1 µM, confirmation (AID 2637;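 active = calcium signal ratio cut to more than 3 SD under the fully stimulated control mean yet still positive, in both repeats and the primary screen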); settings: at 1 µM; active compounds read high
[7] = target: Short transient receptor potential channel 4 (Mus musculus) (UniProt Q9QUQ5); assay: potentiation of DAMGO-evoked TRPC4 calcium signal – cell-based, HEK293 TRPC4/mu-opioid, Fluo-4 calcium, EC20 DAMGO, dose response (AID 434941;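 active = earlier screen potentiator hit that boosts the TRPC4 ion channel at some dose, with a dose response; inactive = no potentiation, no dose response, or not a prior hit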;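 also: calcium entry triggered by an EC20 dose of DAMGO at the co-expressed mu-opioid receptor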)
[8] = target: Short transient receptor potential channel 4 (Mus musculus) (UniProt Q9QUQ5); assay: block of DAMGO-driven TRPC4 calcium entry – cell-based, HEK293 TRPC4/mu-opioid, Fluo-4 calcium, dose response (AID 434942;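 active = primary screen inhibitor hit that blocks the TRPC4 channel at some tested dose, yielding a dose curve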)
[9] = target: Short transient receptor potential channel 6 (Mus musculus) (UniProt Q61143); assay: TRPC6 blockade by TRPC4 inhibitor hits – cell-based, HEK293, membrane potential dye, duplicate, selectivity assay for TRPC4 inhibitor project, confirmation (AID 434948;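 active = active in primary screen and both duplicates, each dropping signal beyond three positive-control SD with fluorescence still positive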); settings: HEK293 TRPC6, membrane potential dye fluorescence, at 10 µM; inhibition: active compounds read high, stimulated with maximal-effect acetylcholine unless noted; outcome: stimulated with maximal-effect acetylcholine unless noted
Sequence of Short transient receptor potential channel 6 (Mus musculus) (Q61143 whole entry, looked up): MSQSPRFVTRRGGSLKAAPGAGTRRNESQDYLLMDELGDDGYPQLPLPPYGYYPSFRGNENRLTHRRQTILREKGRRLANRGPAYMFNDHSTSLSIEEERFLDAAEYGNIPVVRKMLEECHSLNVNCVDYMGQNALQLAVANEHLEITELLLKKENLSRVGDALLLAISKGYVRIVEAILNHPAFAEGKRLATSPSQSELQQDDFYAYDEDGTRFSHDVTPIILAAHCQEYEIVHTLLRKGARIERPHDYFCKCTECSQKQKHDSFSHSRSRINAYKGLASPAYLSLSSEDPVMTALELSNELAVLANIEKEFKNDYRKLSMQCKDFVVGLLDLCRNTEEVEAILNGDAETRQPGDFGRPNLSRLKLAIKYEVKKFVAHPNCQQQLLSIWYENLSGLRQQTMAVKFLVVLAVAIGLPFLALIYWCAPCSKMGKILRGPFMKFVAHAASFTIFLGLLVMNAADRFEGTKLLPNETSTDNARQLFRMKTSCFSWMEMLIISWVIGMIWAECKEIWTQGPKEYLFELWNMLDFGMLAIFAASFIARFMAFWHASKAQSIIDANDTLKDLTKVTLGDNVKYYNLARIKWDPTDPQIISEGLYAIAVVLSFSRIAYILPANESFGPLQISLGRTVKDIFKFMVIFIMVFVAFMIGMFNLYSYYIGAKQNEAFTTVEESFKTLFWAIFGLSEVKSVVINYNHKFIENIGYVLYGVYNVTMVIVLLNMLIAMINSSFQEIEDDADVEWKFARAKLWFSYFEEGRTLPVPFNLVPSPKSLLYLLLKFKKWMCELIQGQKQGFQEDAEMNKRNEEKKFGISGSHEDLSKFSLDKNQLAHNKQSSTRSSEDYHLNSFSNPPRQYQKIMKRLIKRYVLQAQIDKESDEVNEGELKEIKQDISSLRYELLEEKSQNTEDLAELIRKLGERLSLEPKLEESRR

[10] = target: Short transient receptor potential channel 6 (Mus musculus) (UniProt Q61143); assay: TRPC6 opening by TRPC4 activator hits – cell-based, HEK293, membrane potential dye, duplicate, selectivity assay for TRPC4 activator project, confirmation (AID 434950;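 active = membrane potential signal rise above negative control mean plus 3 SD in both duplicates, also active in the earlier TRPC4 screen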;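 as to activation: 0% = buffer only wells and 100% = acetylcholine maximal-effect wells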); settings: HEK293 TRPC6, membrane potential fluorescence, at 10 µM; activation: active compounds read high; outcome: activation
[11] = target: Short transient receptor potential channel 6 (Mus musculus) (UniProt Q61143); assay: positive modulators of mouse TRPC6 channel – HEK293 cells, membrane potential dye, duplicate, selectivity assay for TRPC4 potentiator project, confirmation (AID 434952;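 active = compound raising the membrane signal above positive-control mean plus 3 SD in both repeats, and a primary screen hit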); settings: HEK293 TRPC6, membrane potential dye fluorescence, at 10 µM; maximal acetylcholine added after compound unless noted
[12] = target: Short transient receptor potential channel 4 (Mus musculus) (UniProt Q9QUQ5); assay: calcium flux activators in TRPC4/5HT1a cells, counter-screen for TRPC4 activator project, cell-based, second counter screen, HEK293 TRPC4/5HT1a, Fluo-4 (AID 434977;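 active = calcium signal rise above buffer-control mean plus 5 SD in both duplicates, and also a hit in the primary screen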;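 as to activation: plate controls were assay buffer for no effect and maximal serotonin response for full effect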); settings: Fluo-4 calcium flux, at 10 µM; active compounds read high
[13] = serotonin-gated TRPC4 signal block – cell-based, second counter screen, HEK293 TRPC4/5HT1a, Fluo-4, counter-screen for TRPC4 inhibitor project, confirmation (AID 434978;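 active = primary screen active whose calcium signal fell more than 3 SD beyond the full-serotonin control mean in both duplicate plates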;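 also: serotonin given first at submaximal then at maximal dose after compound preincubation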); settings: Fluo-4 calcium flux, at 10 µM; inhibition: active compounds read high, serotonin added to trigger calcium flux unless noted; outcome: serotonin added to trigger calcium flux unless noted
[14] = test system: TRPC4 (mouse), co-expressed with 5HT1a in HEK293; assay: enhancement of serotonin-evoked TRPC4 response – cell-based, second counter screen, HEK293 TRPC4/5HT1a, Fluo-4, counter-screen for TRPC4 potentiator project, confirmation (AID 434979;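 active = signal rise over 3 SD above mean of control wells given weak agonist, in both repeats and first screen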); settings: Fluo-4 calcium flux, at 10 µM; outcome: serotonin added at its EC20 dose unless noted; potentiation: active compounds read high, serotonin added at its EC20 dose unless noted
[15] = nonspecific calcium rise without TRPC4 – cell-based, HEK293 mu-opioid receptor line, counter-screen for TRPC4 activator project, confirmation (AID 449723); settings: HEK293 mu-opioid cells, Fluo-4 calcium fluorescence, at 10 µM; active compounds read high;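 also: counter screen cells carry the mu-opioid receptor alone and lack TRPC4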
[16] = nonspecific potentiation of DAMGO calcium response – cell-based, HEK293 mu-opioid receptor line, counter-screen for TRPC4 allosteric potentiator project, confirmation (AID 449724;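 active = calcium signal rise more than 3 SD above the low-dose agonist control mean, in both duplicate plates and the primary screen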); settings: HEK293 mu-opioid receptor cells, Fluo-4 calcium flux, at 10 µM; compound added before EC20 DAMGO stimulus unless noted
[17] = nonspecific flux increase, KCNQ1-free cells – parental CHO cells, counter-screen for KCNQ1 potentiator project (AID 493006;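 active = duplicate-averaged activation above buffer control mean plus 5 SD of those controls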;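 also: fluorescence ratio of max minus min over baseline after K+ and Tl+ depolarization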); settings: parental CHO-K1 cells, FluxOR thallium flux, at 10 µM; active compounds read high
[18] = target: Potassium voltage-gated channel subfamily KQT member 1 (Homo sapiens) (UniProt P51787); assay: enhancement of KCNQ1 channel thallium flux – FluxOR thallium flux, CHO cells, duplicates, confirmation (AID 493007;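 active = potentiation averaged over duplicate wells exceeding buffer-only control mean by more than 3 SD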;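 also: 0% = buffer-only wells and 100% = R-L3 activator control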); settings: KCNQ1 cell line, FluxOR thallium flux fluorescence, at 10 µM; active compounds read high, % of reference activator effect, buffer zero
Sequence of Potassium voltage-gated channel subfamily KQT member 1 (Homo sapiens) (P51787 whole entry, looked up): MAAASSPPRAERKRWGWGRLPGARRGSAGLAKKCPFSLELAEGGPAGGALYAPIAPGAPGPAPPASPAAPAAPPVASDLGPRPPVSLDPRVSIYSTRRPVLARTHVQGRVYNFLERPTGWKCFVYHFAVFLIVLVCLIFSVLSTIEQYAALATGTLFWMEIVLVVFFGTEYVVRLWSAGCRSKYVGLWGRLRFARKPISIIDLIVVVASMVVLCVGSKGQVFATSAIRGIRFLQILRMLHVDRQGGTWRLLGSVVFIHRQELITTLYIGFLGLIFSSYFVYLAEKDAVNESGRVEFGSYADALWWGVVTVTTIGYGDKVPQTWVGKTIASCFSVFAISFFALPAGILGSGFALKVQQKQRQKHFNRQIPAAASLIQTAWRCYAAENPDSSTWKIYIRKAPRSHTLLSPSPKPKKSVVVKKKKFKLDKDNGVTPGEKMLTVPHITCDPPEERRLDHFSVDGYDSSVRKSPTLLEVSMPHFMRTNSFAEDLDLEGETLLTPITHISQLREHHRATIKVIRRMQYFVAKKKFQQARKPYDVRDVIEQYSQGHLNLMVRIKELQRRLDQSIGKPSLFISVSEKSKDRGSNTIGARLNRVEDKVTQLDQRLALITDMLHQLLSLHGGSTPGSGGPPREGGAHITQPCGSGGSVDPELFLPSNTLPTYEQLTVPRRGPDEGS

[19] = target: Potassium voltage-gated channel subfamily KQT member 2 (Rattus norvegicus) (UniProt O88943); assay: KCNQ2 thallium flux enhancement – KCNQ2-CHO-K1 cells, selectivity assay for KCNQ1 potentiator project (AID 493009;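 active = mean duplicate potentiation above the buffer control mean plus 5 SD of buffer wells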;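 also: assay conditions were tuned for KCNQ1 rather than KCNQ2 modulators; signal is max minus min fluorescence divided by baseline after thallium stimulus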); settings: FluxOR thallium flux fluorescence, at 10 µM; active compounds read high, scaled: buffer 0, activator control 100
Sequence of Potassium voltage-gated channel subfamily KQT member 2 (Rattus norvegicus) (O88943 whole entry, looked up): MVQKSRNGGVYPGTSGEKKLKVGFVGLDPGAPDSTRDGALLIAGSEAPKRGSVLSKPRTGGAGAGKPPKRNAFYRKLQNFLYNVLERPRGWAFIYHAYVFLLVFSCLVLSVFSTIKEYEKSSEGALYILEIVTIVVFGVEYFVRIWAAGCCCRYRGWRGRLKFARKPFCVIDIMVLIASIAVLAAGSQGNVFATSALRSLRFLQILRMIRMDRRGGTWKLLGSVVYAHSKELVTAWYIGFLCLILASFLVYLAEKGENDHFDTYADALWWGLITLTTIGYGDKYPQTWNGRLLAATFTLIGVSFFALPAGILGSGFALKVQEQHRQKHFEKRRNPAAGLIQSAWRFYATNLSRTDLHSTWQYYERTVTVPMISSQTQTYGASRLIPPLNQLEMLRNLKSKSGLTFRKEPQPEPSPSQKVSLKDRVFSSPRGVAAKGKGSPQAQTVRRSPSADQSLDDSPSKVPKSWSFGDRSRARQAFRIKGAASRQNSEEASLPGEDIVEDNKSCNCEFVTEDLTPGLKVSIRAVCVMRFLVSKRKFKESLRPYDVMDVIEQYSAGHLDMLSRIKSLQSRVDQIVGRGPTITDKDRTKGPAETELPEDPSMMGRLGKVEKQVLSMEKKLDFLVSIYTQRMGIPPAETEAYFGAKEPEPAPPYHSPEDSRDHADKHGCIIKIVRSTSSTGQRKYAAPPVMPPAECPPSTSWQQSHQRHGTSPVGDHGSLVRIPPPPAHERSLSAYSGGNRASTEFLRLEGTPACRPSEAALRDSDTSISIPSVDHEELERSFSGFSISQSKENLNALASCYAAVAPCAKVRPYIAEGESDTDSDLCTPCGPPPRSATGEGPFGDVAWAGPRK

[20] = target: Potassium voltage-gated channel subfamily KQT member 1 (Homo sapiens) (UniProt P51787); assay: KCNQ1 activators by electrophysiology – IonWorks patch clamp, KCNQ1-CHO cells, orthogonal assay for KCNQ1 potentiator project, confirmation (AID 493184;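 active = current rise at least 3 SD above the untreated control mean in each of two repeat wells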); settings: automated patch clamp current, at 10 µM
[21] = target: Short transient receptor potential channel 4 (Mus musculus) (UniProt Q9QUQ5); assay: DAMGO-gated TRPC4 membrane potential modulation – cell-based, second specificity screen, HEK293 TRPC4/mu-opioid, selectivity assay for TRPC6 inhibitor project, confirmation (AID 2776;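 active = compounds whose fluorescence signal differed from control wells by over 3 SD, either direction, in both duplicate plates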); settings: HEK293 TRPC4/MOR, membrane potential dye fluorescence; at 10 µM; active compounds read high; channel activated by saturating DAMGO dose
[22] = test system: transient receptor potential cation channel C4 (TRPC4), mouse; assay: membrane potential change in TRPC4 cells – cell-based, HEK293 TRPC4/mu-opioid, membrane potential dye, selectivity assay for TRPC6 inhibitor project, confirmation (AID 2777;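 active = rise or fall in signal beyond 3 SD of buffer-only wells in both replicate plates, either sign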;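 also: integrated kinetic ratio of fluorescence range over baseline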); settings: membrane potential fluorescence, at 10 µM
[23] = parental HEK293 depolarization signal interference – cell-based, second counter screen, counter-screen for TRPC6 inhibitor project, confirmation (AID 2779;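 active = membrane potential signal moving either way by over 3 SD of the maximum-effect control, in both duplicate plates, meaning non-specific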); settings: parental HEK293 membrane potential dye fluorescence; at 10 µM; maximal acetylcholine challenge after compound addition
[24] = nonspecific voltage dye signal in HEK293 – cell-based, parental HEK293, counter-screen for TRPC6 inhibitor project, confirmation (AID 2780;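 active = membrane potential signal shifting up or down by more than 3 SD of buffer-only wells, on both duplicate plates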;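 also: plate controls were buffer EC0 wells for no effect and acetylcholine ECmax wells for full effect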); settings: parental HEK293 membrane potential dye fluorescence; at 10 µM
[25] = target: Short transient receptor potential channel 6 (Mus musculus) (UniProt Q61143); assay: blockers of TRPC6 cation channel activity – HEK293 cells, membrane potential dye, duplicate, confirmation (AID 488960;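 active = fluorescence ratio falls more than 5 SD below the full-stimulation control mean, in both duplicate runs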;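 also: integrated fluorescence ratio of peak minus minimum over baseline after agonist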); settings: ACh-evoked depolarization, at 10 µM; active compounds read high
[26] = target: Short transient receptor potential channel 6 (Mus musculus) (UniProt Q61143); assay: mouse TRPC6 channel activators, confirmation, HEK293 cells, membrane potential dye, duplicate (AID 488961;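 active = ratio signal rise beyond 5 SD above unstimulated control wells' mean, seen in both duplicate runs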); settings: HEK293-TRPC6 membrane potential dye fluorescence, FDSS; at 10 µM
[27] = nonspecific voltage dye response without TRPC6 – cell-based, parental HEK293, counter-screen for TRPC6 modulator project, confirmation (AID 488924;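 active = membrane potential signal moves up or down beyond 5 SD from buffer-only wells, on both duplicate plates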); settings: parental HEK293, membrane potential dye fluorescence; at 10 µM
[28] = membrane potential response modulators in host HEK293 cells – cell-based, second counter-screen, parental HEK293, membrane potential dye, counter-screen for TRPC6 modulator project, confirmation (AID 488926;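 active = membrane potential signal drops by more than 5 SD from the mean control signal, in both duplicate plates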;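 also: plate controls were acetylcholine ECmax control wells for no effect and buffer only wells for full effect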); settings: parental HEK293, membrane potential dye fluorescence, at 10 µM, after compound, maximal acetylcholine stimulation; active compounds read high
[29] = test system: Transient receptor potential cation channel subfamily C member 4 (mouse); assay: off-target membrane potential effects via mouse TRPC4 – cell-based, HEK293 TRPC4/mu-opioid, membrane potential dye, selectivity assay for TRPC6 modulator project, confirmation (AID 488927;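 active = membrane potential signal moved up or down beyond 5 SD of buffer control wells, in both duplicate plates, actives on both sides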;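 also: plate controls were assay buffer wells for no effect and DAMGO maximal-effect wells for full effect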); settings: membrane potential fluorescence, at 10 µM
[30] = test system: TRPC4 (transient receptor potential cation channel C4), mouse; assay: DAMGO-evoked mouse TRPC4 response blockade – cell-based, second screen, HEK293 TRPC4/mu-opioid, membrane potential dye, selectivity assay for TRPC6 modulator project, confirmation (AID 488928;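 active = drop in membrane potential signal beyond 5 SD of the control wells in both duplicate plates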;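 also: TRPC4 counter screen for TRPC6 hits run under conditions tuned for TRPC6 not TRPC4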); settings: membrane potential dye fluorescence, at 10 µM, stimulated with maximal-effect DAMGO; active compounds read high

CN(C)C1(CNC(=O)c2ccc(Cl)c(S(=O)(=O)NCc3ccco3)c2)CCCCC1
active: activation [2] 71% | activation [10] 36%
inactive: outcome [1] | outcome [3] | outcome [4] | outcome [5] | outcome [6] | outcome [7] | outcome [8] | outcome [9] | outcome [11] | outcome [12] | outcome [13] | outcome [14] | outcome [15] | outcome [16]

CCC(=O)OC1(c2cccc(C)c2)CC(C)N(C)CC1C (configuration not stated)
active: activation [1] 79% | activation [10] 74.5%
inactive: outcome [2] | outcome [3] | outcome [4] | outcome [5] | outcome [6] | outcome [7] | outcome [8] | outcome [9] inactive [setting not given] | outcome [11] inactive [setting not given] | outcome [12] | outcome [13] inactive [setting not given] | outcome [14] inactive [setting not given] | outcome [15] | outcome [16] inactive [setting not given]

CNc1ccc2oc(C[C@H]3O[C@@]4(CC[C@H]3C)O[C@H]([C@H](C)C(=O)c3ccc[nH]3)[C@H](C)C[C@H]4C)nc2c1C(=O)O
inactive: outcome [20]
active: activation [17] 144% | potentiation [18] 89% | potentiation [19] 210%

CN(C)C1(CNC(=O)Nc2ccc(Cl)c(Cl)c2)CCCCC1
active: activation [1] 229% | activation [2] 64% | activation [12] 29.4% | activation [15] 42.7%
inactive: outcome [3] | outcome [4] | outcome [5] | outcome [6] | outcome [7] | outcome [8] | outcome [9] | outcome [10] | outcome [11] | outcome [13] | outcome [14] | outcome [16]

CCCCCCCCCCCCn1ccc(=N)cc1
inactive: outcome [23] | outcome [26]
active: inhibition [21] 66% | activity change, negative = inhibition [22] -9.73% | membrane potential signal change [24] -166% | inhibition [25] 56.1%

CCN1CCN(Cc2cc(Br)cc(Br)c2O)CC1
active: activation [1] 221% | activation [2] 133% | activation [10] 38.5% | activation [12] 70.3%
inactive: outcome [3] | outcome [4] | outcome [5] | outcome [6] | outcome [7] | outcome [8] | outcome [9] | outcome [11] | outcome [13] | outcome [14] | outcome [15] | outcome [16]

COc1cc2c3cc1Oc1cc(ccc1O)C[C@@H]1c4c(cc(OC)c(O)c4Oc4ccc(cc4)C[C@H]3N(C)CC2)CCN1C
inactive: outcome [2] | outcome [3] | outcome [4] | outcome [5] | outcome [6] | outcome [7] | outcome [8] | outcome [9] | outcome [11] | outcome [12] | outcome [13] | outcome [14] | outcome [15] | outcome [16]
active: activation [1] 69% | activation [10] 26%

CN1CCN(c2cc(N3CCNCC3)ccc2[N+](=O)[O-])CC1
inactive: outcome [26]
active: membrane potential signal change [27] -426% | inhibition [28] 102% | percent change from control (negative = decrease, positive = increase) [29] -68% | inhibition [30] 66.5% | inhibition [25] 72.5%

COc1ccc(C(CNC(=O)CCc2ccsc2)N(C)C)cc1 (configuration not stated)
inactive: outcome [3] | outcome [4] | outcome [5] | outcome [6] | outcome [7] | outcome [8] | outcome [9] | outcome [11] | outcome [12] | outcome [13] | outcome [14] | outcome [15] | outcome [16]
active: activation [1] 67% | activation [2] 129% | activation [10] 45.5%
